In PubChem BioAssay (NCATS):
Records with an inconclusive call do not appear. Unmarked numbers belong to inactive results. Active and inactive are the calls of the source. The call rests on the fitted dose curve; in most records, active means well fitted cell-killing curve with a large enough effect; inconclusive means small, poorly fitted or top-dose-only effect, or effect the other way; inactive means no such curve, though single readings can be large or run the other way.
Potency means the concentration at half of the fitted maximal effect.

Assay: Quantitative High-Throughput drug screen in 47 multiple myeloma cell lines against the NCATS MIPE library collection: KMS27_JCRB cell viability assay (AID 1918970); further: nearly all actives have a fitted effect of over 30% in size
Details: KMS27 myeloma cells, CellTiter-Glo ATP viability, 48 h; series mostly up to 45.8 µM; viability (% of DMSO): at the top concentration
In short: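 Viability inhibition screen, 48 h compound exposure, luminescent ATP read-out.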
In the case of Cn1c(CNc2ccc(C(=N)N)cc2)nc2cc(C(=O)N(CCC(=O)O)c3ccccn3)ccc21, the “viability (% of DMSO)” value was 125% [at 23.2 µM].
For CN1CC[C@@H](c2c(O)cc(O)c3c(=O)cc(-c4ccccc4Cl)oc23)[C@@H](O)C1, the Potency was 0.0935 µM (active).
In the case of CNC(=O)c1c(F)cccc1Nc1nc(Nc2cc3c(cc2OC)CCN3C(=O)CN(C)C)nc2[nH]ccc12, the “viability (% of DMSO)” value was 155%.
With COc1cc(=C2C=c3ccccc3=N2)[nH]c1=Cc1[nH]c(C)cc1C the Potency was 16.6 µM (active).
In the case of CC[C@H]1CN2CCc3cc(OC)c(OC)cc3[C@H]2C[C@@H]1C[C@@H]1NCCc2cc(OC)c(OC)cc21, the Potency was 0.148 µM (active).
With Cn1cc(-c2[nH]c3cc(NC(=O)[C@H](N)C4CCCCC4)cc4c3c2C=NNC4=O)cn1 the Potency was 0.148 µM (active).
With Nc1nc(Nc2ccc(S(N)(=O)=O)cc2)nn1C(=O)c1c(F)cccc1F the Potency was 4.18 µM (active).
For COc1cccc2nc(-c3cccs3)nc(NN3C(=O)C=C(C)C3=O)c12, the Potency was 0.235 µM (active).
With CCOc1ccccc1OCCNC(C)Cc1ccc(OC)c(S(N)(=O)=O)c1 (centres undefined) the “viability (% of DMSO)” value was 100%.
With COC(=O)Nc1ccc(-c2nc(N3CCOCC3)c3cnn(C4CCN(Cc5cccnc5)CC4)c3n2)cc1 the “viability (% of DMSO)” value was 111%.
For CCCCCCCCCC(=O)N[C@@H](Cc1c[nH]c2ccccc12)C(=O)N[C@H](CC(N)=O)C(=O)N[C@@H](CC(=O)O)C(=O)N[C@@H]1C(=O)NCC(=O)N[C@@H](CCCN)C(=O)N[C@@H](CC(=O)O)C(=O)N[C@H](C)C(=O)N[C@@H](CC(=O)O)C(=O)NCC(=O)N[C@H](CO)C(=O)N[C@@H]([C@@H](C)CC(=O)O)C(=O)N[C@@H](CC(=O)c2ccccc2N)C(=O)O[C@@H]1C, the “viability (% of DMSO)” value was 127%.
For NC1(Cc2ccc(Cl)cc2)CCN(c2ncnc3[nH]ccc23)CC1, the Potency was 4.69 µM (active).
For CN1CCN(c2ccc3nc(-c4c(N)c5c(F)cccc5[nH]c4=O)[nH]c3c2)CC1, the Potency was 7.43 µM (active).
For O=c1[nH]nc(Sc2ncc([N+](=O)[O-])s2)n1-c1ccc2c(c1)OCCO2, the Potency was 6.62 µM (active).
With CC=C1NC(=O)[C@H]2CSSCCC=C[C@H](CC(=O)N[C@H](C(C)C)C(=O)N2)OC(=O)[C@H](C(C)C)NC1=O the Potency was 0.001 µM (active).
For CCC[C@H](NC(=O)C(C#N)=Cc1cccc(Br)n1)c1ccccc1, the Potency was 7.43 µM (active).

Assay: Quantitative High-Throughput drug screen in 47 multiple myeloma cell lines against the NCATS MIPE library collection: KMS12BM_JCRB cell viability assay (AID 1918971); further: nearly all actives have a fitted effect of over 35% in size
Details: KMS12BM myeloma viability, CellTiter-Glo ATP, 48 h; series mostly up to 45.8 µM; viability, % of DMSO: at the top concentration
In short: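 CellTiter-Glo luminescence (ATP) after 48 h compound exposure, 37C/5% CO2; 500 cells/well; MIPE 4.0 approved/investigational drugs pinned in; DMSO = 100%, media only = 0% viability.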
In the case of C[C@@]12O[C@@H](C[C@]1(O)CO)n1c3ccccc3c3c4c(c5c6ccccc6n2c5c31)CNC4=O, the Potency was 1.48 µM (active).
In the case of Cn1c(CNc2ccc(C(=N)N)cc2)nc2cc(C(=O)N(CCC(=O)O)c3ccccn3)ccc21, the “viability, % of DMSO” value was 155% [at 23.2 µM].
With CN1CC[C@@H](c2c(O)cc(O)c3c(=O)cc(-c4ccccc4Cl)oc23)[C@@H](O)C1 the Potency was 0.132 µM (active).
With Nc1nccc(Oc2ccc(NC(=O)c3c[nH]cc(-c4ccc(F)cc4)c3=O)cc2F)c1Cl the Potency was 16.6 µM (active).
In the case of CNC(=O)c1c(F)cccc1Nc1nc(Nc2cc3c(cc2OC)CCN3C(=O)CN(C)C)nc2[nH]ccc12, the Potency was 14.8 µM (active).
With Cc1cn2c(-c3cn[nH]c3)cnc2c(Nc2ccc(C(=O)N3CCNCC3)cc2F)n1 the Potency was 14.8 µM (active).
For COc1cc(=C2C=c3ccccc3=N2)[nH]c1=Cc1[nH]c(C)cc1C, the Potency was 1.66 µM (active).
With OCc1ccc(-c2ccc(-c3ccc(CO)s3)o2)s1 the Potency was 23.5 µM (active).
For Cn1cc(-c2[nH]c3cc(NC(=O)[C@H](N)C4CCCCC4)cc4c3c2C=NNC4=O)cn1, the Potency was 1.05 µM (active).
For COc1cccc2nc(-c3cccs3)nc(NN3C(=O)C=C(C)C3=O)c12, the Potency was 0.105 µM (active).
With O=C(NCCCNc1nc(Nc2cccc(NC(=O)N3CCCC3)c2)ncc1I)c1cccs1 the Potency was 18.7 µM (active).
With C=CCn1c(=O)c2cnc(Nc3ccc(N4CCN(C)CC4)cc3)nc2n1-c1cccc(C(C)(C)O)n1 the Potency was 0.526 µM (active).
With CNC(=O)c1cc(Oc2ccc(NC(=O)Nc3cc(C(C)(C)C)nn3-c3ccc4ncccc4c3)c(F)c2)ccn1 the Potency was 5.9 µM (active).
With O=C(O)C1(Cc2cccc(Nc3nccs3)n2)CCC(Oc2cccc(Cl)c2F)CC1 (centres undefined) the Potency was 1.32 µM (active).
For COc1cc(C(=O)NS(=O)(=O)c2ccccc2C)ccc1Cc1cn(C)c2ccc(NC(=O)OC3CCCC3)cc12, the Potency was 26.4 µM (active).
For O=C(Nc1cn[nH]c1-c1nc2ccc(CN3CCOCC3)cc2[nH]1)NC1CC1, the Potency was 5.9 µM (active).
In the case of COC(=O)Nc1ccc(-c2nc(N3CCOCC3)c3cnn(C4CCN(Cc5cccnc5)CC4)c3n2)cc1, the Potency was 1.05 µM (active).
In the case of Cc1[nH]c2ccccc2c1CCNCc1ccc(C=CC(=O)NO)cc1, the Potency was 0.059 µM (active).
For C[C@@H]1COC(Nc2ccc3ncnc(Nc4ccc(OCc5nccs5)c(Cl)c4)c3c2)=N1, the Potency was 14.8 µM (active).
For CCCCCCCCCC(=O)N[C@@H](Cc1c[nH]c2ccccc12)C(=O)N[C@H](CC(N)=O)C(=O)N[C@@H](CC(=O)O)C(=O)N[C@@H]1C(=O)NCC(=O)N[C@@H](CCCN)C(=O)N[C@@H](CC(=O)O)C(=O)N[C@H](C)C(=O)N[C@@H](CC(=O)O)C(=O)NCC(=O)N[C@H](CO)C(=O)N[C@@H]([C@@H](C)CC(=O)O)C(=O)N[C@@H](CC(=O)c2ccccc2N)C(=O)O[C@@H]1C, the “viability, % of DMSO” value was 147%.
For Cc1cc(CN2CCN(c3c(Br)cnc4nc(-c5ccc(N6CCN(C)CC6)cc5)[nH]c34)CC2)no1, the Potency was 18.7 µM (active).
For NC1(Cc2ccc(Cl)cc2)CCN(c2ncnc3[nH]ccc23)CC1, the Potency was 18.7 µM (active).
For CCCCN1CCC(CNC(=O)c2c3n(c4ccccc24)CCCO3)CC1, the Potency was 10.5 µM (active).
In the case of Cc1c(CN2CCN(S(C)(=O)=O)CC2)sc2c(N3CCOCC3)nc(-c3cnc(N)nc3)nc12, the Potency was 0.0132 µM (active).
For CN1CCN(c2ccc3nc(-c4c(N)c5c(F)cccc5[nH]c4=O)[nH]c3c2)CC1, the Potency was 16.6 µM (active).
In the case of O=c1[nH]nc(Sc2ncc([N+](=O)[O-])s2)n1-c1ccc2c(c1)OCCO2, the Potency was 4.69 µM (active).
For CC=C1NC(=O)[C@H]2CSSCCC=C[C@H](CC(=O)N[C@H](C(C)C)C(=O)N2)OC(=O)[C@H](C(C)C)NC1=O, the Potency was 0.0105 µM (active).
For CCC[C@H](NC(=O)C(C#N)=Cc1cccc(Br)n1)c1ccccc1, the Potency was 2.96 µM (active).
